The results in this text go back to PMC11006913.

Holding throughout (experiment): PBM; 200 nM protein, PBS
Settings in all cases: dsDNA, one strand shown

The target in assay [1] is HESX1 (Homo sapiens, UniProt Q9UBX0 95-180, R165K).
The target in assay [2] is HOXB4 (Homo sapiens, UniProt P17483 148-234).
In assay [3] the target is SHOX (Homo sapiens, UniProt O15266 103-189).
Assay [4] deals with HESX1 (Homo sapiens, UniProt Q9UBX0 95-180).
The target of assay [5] is HOXA4 (Homo sapiens, UniProt Q00056 201-287, R217L).
HOXA4, sequence (Q00056 201-287 R217L): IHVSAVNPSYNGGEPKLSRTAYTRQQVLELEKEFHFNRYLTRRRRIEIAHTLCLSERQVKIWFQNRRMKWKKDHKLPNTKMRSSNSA
Assay [6] has as its target HOXB4 (Homo sapiens, UniProt P17483 148-234, V174I).
Assay [7] deals with ALX1 (Homo sapiens, UniProt Q15699 118-204, L144V).
ALX1 (Homo sapiens, UniProt Q15699 118-204, L144V), sequence (Q15699 118-204 L144V): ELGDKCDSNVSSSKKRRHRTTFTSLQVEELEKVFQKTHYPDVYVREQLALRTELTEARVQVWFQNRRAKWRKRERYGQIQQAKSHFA
Assay [8] addresses ALX3 (Homo sapiens, UniProt O95076 139-225, N203Q).
Assay [9] concerns the target SHOX (Homo sapiens, UniProt O15266 103-189, R173C).
Assay [10] deals with ALX1 (Homo sapiens, UniProt Q15699 118-204, L144R).
ALX1 (Homo sapiens, UniProt Q15699 118-204, L144R), sequence (Q15699 118-204 L144R): as the sequence (Q15699 118-204 L144V) above, with V27R counted along it
The target of assay [11] is ALX3 (Homo sapiens, UniProt O95076 139-225).
ALX3 (Homo sapiens, UniProt O95076 139-225), sequence (O95076 139-225): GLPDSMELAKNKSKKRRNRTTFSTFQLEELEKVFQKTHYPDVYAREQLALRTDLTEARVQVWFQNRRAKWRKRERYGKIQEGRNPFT
In assay [12] the target is PROP1 (Homo sapiens, UniProt O75360 56-141).
PROP1 (Homo sapiens, UniProt O75360 56-141), sequence (O75360 56-141): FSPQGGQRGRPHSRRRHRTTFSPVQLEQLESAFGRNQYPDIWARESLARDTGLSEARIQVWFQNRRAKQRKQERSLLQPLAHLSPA
The target of assay [13] is HESX1 (Homo sapiens, UniProt Q9UBX0 95-180, R109Q).
HESX1 (Homo sapiens, UniProt Q9UBX0 95-180, R109Q), sequence (Q9UBX0 95-180 R109Q): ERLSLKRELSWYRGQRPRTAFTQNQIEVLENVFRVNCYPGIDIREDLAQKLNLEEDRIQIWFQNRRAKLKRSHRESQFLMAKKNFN
Assay [14] deals with PROP1 (Homo sapiens, UniProt O75360 56-141, R99H).
PROP1 (Homo sapiens, UniProt O75360 56-141, R99H), sequence (O75360 56-141 R99H): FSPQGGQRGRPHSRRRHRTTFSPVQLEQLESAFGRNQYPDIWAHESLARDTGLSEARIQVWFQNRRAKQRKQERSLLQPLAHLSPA
Assay [15] addresses ALX3 (Homo sapiens, UniProt O95076 139-225, L168Q).
In assay [16] the target is HESX1 (Homo sapiens, UniProt Q9UBX0 95-180, P111T).
HESX1 (Homo sapiens, UniProt Q9UBX0 95-180, P111T), sequence (Q9UBX0 95-180 P111T): as the sequence (Q9UBX0 95-180 R109Q) above, with Q15R, P17T counted along it
The target of assay [17] is ALX3 (Homo sapiens, UniProt O95076 139-225, L168V).
ALX3 (Homo sapiens, UniProt O95076 139-225, L168V), sequence (O95076 139-225 L168V): as the sequence (O95076 139-225) above, with L30V counted along it
In assay [18] the target is PROP1 (Homo sapiens, UniProt O75360 56-141, F88S).
PROP1 (Homo sapiens, UniProt O75360 56-141, F88S), sequence (O75360 56-141 F88S): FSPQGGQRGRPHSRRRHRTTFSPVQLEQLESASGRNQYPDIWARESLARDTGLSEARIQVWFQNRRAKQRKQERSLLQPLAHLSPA
Assay [19] concerns the target HESX1 (Homo sapiens, UniProt Q9UBX0 95-180, F115L).
Assay [20] addresses ALX3 (Homo sapiens, UniProt O95076 139-225, N203S).

HESX1 (Homo sapiens, UniProt Q9UBX0 95-180, F115L), sequence (Q9UBX0 95-180 F115L): as the sequence (Q9UBX0 95-180 R109Q) above, with Q15R, F21L counted along it
HESX1 (Homo sapiens, UniProt Q9UBX0 95-180, R165K), sequence (Q9UBX0 95-180 R165K): as the sequence (Q9UBX0 95-180 R109Q) above, with Q15R, R71K counted along it
ALX3 (Homo sapiens, UniProt O95076 139-225, L168Q), sequence (O95076 139-225 L168Q): as the sequence (O95076 139-225) above, with L30Q counted along it
HOXB4 (Homo sapiens, UniProt P17483 148-234), sequence (P17483 148-234): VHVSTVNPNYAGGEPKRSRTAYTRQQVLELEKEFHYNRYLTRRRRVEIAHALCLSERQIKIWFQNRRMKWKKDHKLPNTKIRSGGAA
ALX3 (Homo sapiens, UniProt O95076 139-225, N203Q), sequence (O95076 139-225 N203Q): as the sequence (O95076 139-225) above, with N65Q counted along it
ALX3 (Homo sapiens, UniProt O95076 139-225, N203S), sequence (O95076 139-225 N203S): as the sequence (O95076 139-225) above, with N65S counted along it
SHOX (Homo sapiens, UniProt O15266 103-189, R173C), sequence (O15266 103-189 R173C): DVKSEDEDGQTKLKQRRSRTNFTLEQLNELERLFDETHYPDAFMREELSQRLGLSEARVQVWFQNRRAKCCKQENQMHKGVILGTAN
HOXB4 (Homo sapiens, UniProt P17483 148-234, V174I), sequence (P17483 148-234 V174I): as the sequence (P17483 148-234) above, with V27I counted along it
SHOX (Homo sapiens, UniProt O15266 103-189), sequence (O15266 103-189): as the sequence (O15266 103-189 R173C) above, with C71R counted along it
HESX1 (Homo sapiens, UniProt Q9UBX0 95-180), sequence (Q9UBX0 95-180): as the sequence (Q9UBX0 95-180 R109Q) above, with Q15R counted along it

For CAATTATC, the binding signal in [1] is 13 upbm affinity estimate (log intensity, higher = more binding, comparable within an allelic series); in assay [2] it was 13 upbm affinity estimate (log intensity, higher = more binding, comparable within an allelic series); in [3], 11.8 upbm affinity estimate (log intensity, higher = more binding, comparable within an allelic series); in assay [4], 13.1 upbm affinity estimate (log intensity, higher = more binding, comparable within an allelic series); in assay [5], 11.9 upbm affinity estimate (log intensity, higher = more binding, comparable within an allelic series); in assay [6] it was 13.6 upbm affinity estimate (log intensity, higher = more binding, comparable within an allelic series). Moreover, the binding signal is 11.7 upbm affinity estimate (log intensity, higher = more binding, comparable within an allelic series) in assay [7]; 8.4 upbm affinity estimate (log intensity, higher = more binding, comparable within an allelic series) in assay [8]; 9.58 upbm affinity estimate (log intensity, higher = more binding, comparable within an allelic series) in assay [9]; 11.4 upbm affinity estimate (log intensity, higher = more binding, comparable within an allelic series) in [10]; 12.5 upbm affinity estimate (log intensity, higher = more binding, comparable within an allelic series) in assay [11]; 11.5 upbm affinity estimate (log intensity, higher = more binding, comparable within an allelic series) in [12]. The binding signal is 9.41 upbm affinity estimate (log intensity, higher = more binding, comparable within an allelic series) in assay [13]; 11.7 upbm affinity estimate (log intensity, higher = more binding, comparable within an allelic series) in assay [14]; 10.6 upbm affinity estimate (log intensity, higher = more binding, comparable within an allelic series) in assay [15]; 11.4 upbm affinity estimate (log intensity, higher = more binding, comparable within an allelic series) in assay [16]; 10.1 upbm affinity estimate (log intensity, higher = more binding, comparable within an allelic series) in assay [17]; 7.73 upbm affinity estimate (log intensity, higher = more binding, comparable within an allelic series) in assay [18]. Further, the binding signal is 8 upbm affinity estimate (log intensity, higher = more binding, comparable within an allelic series) in assay [19] and 8.56 upbm affinity estimate (log intensity, higher = more binding, comparable within an allelic series) in [20].

In the case of GTCAATTA, the binding signal in assay [1] is 13.1 upbm affinity estimate (log intensity, higher = more binding, comparable within an allelic series); in assay [2], 13.3 upbm affinity estimate (log intensity, higher = more binding, comparable within an allelic series); in assay [3], 12.4 upbm affinity estimate (log intensity, higher = more binding, comparable within an allelic series); in [4], 13.1 upbm affinity estimate (log intensity, higher = more binding, comparable within an allelic series); in [5] it was 12.1 upbm affinity estimate (log intensity, higher = more binding, comparable within an allelic series); in [6], 13.9 upbm affinity estimate (log intensity, higher = more binding, comparable within an allelic series). Also, the binding signal in [7] was 11.8 upbm affinity estimate (log intensity, higher = more binding, comparable within an allelic series); in assay [8] it was 8.23 upbm affinity estimate (log intensity, higher = more binding, comparable within an allelic series); in assay [9], 9.5 upbm affinity estimate (log intensity, higher = more binding, comparable within an allelic series); in [10], 11.4 upbm affinity estimate (log intensity, higher = more binding, comparable within an allelic series); in assay [11], 12.5 upbm affinity estimate (log intensity, higher = more binding, comparable within an allelic series); in [12] it was 11.4 upbm affinity estimate (log intensity, higher = more binding, comparable within an allelic series). Also, the binding signal in assay [13] is 9.32 upbm affinity estimate (log intensity, higher = more binding, comparable within an allelic series); in assay [14], 11.8 upbm affinity estimate (log intensity, higher = more binding, comparable within an allelic series); in [15], 10.7 upbm affinity estimate (log intensity, higher = more binding, comparable within an allelic series); in [16], 11.6 upbm affinity estimate (log intensity, higher = more binding, comparable within an allelic series); in assay [17], 10.1 upbm affinity estimate (log intensity, higher = more binding, comparable within an allelic series); in assay [18], 7.62 upbm affinity estimate (log intensity, higher = more binding, comparable within an allelic series). Moreover, the binding signal was 7.69 upbm affinity estimate (log intensity, higher = more binding, comparable within an allelic series) in assay [19] and 8.41 upbm affinity estimate (log intensity, higher = more binding, comparable within an allelic series) in [20].

In the case of ACTAATTA, the binding signal in assay [1] is 13.9 upbm affinity estimate (log intensity, higher = more binding, comparable within an allelic series); in assay [2] it was 13.5 upbm affinity estimate (log intensity, higher = more binding, comparable within an allelic series); in assay [3] it was 13.2 upbm affinity estimate (log intensity, higher = more binding, comparable within an allelic series); in assay [4] it was 13.5 upbm affinity estimate (log intensity, higher = more binding, comparable within an allelic series); in [5], 12.9 upbm affinity estimate (log intensity, higher = more binding, comparable within an allelic series); in assay [6], 14.2 upbm affinity estimate (log intensity, higher = more binding, comparable within an allelic series). Also, the binding signal in assay [7] was 12.4 upbm affinity estimate (log intensity, higher = more binding, comparable within an allelic series); in assay [8] it was 8.59 upbm affinity estimate (log intensity, higher = more binding, comparable within an allelic series); in assay [9] it was 10.6 upbm affinity estimate (log intensity, higher = more binding, comparable within an allelic series); in assay [10] it was 12 upbm affinity estimate (log intensity, higher = more binding, comparable within an allelic series); in assay [11], 12.9 upbm affinity estimate (log intensity, higher = more binding, comparable within an allelic series); in assay [12], 12.2 upbm affinity estimate (log intensity, higher = more binding, comparable within an allelic series). The binding signal in assay [13] was 10.5 upbm affinity estimate (log intensity, higher = more binding, comparable within an allelic series); in [14], 12.4 upbm affinity estimate (log intensity, higher = more binding, comparable within an allelic series); in assay [15], 11.5 upbm affinity estimate (log intensity, higher = more binding, comparable within an allelic series); in [16], 12.4 upbm affinity estimate (log intensity, higher = more binding, comparable within an allelic series); in [17], 11.2 upbm affinity estimate (log intensity, higher = more binding, comparable within an allelic series); in assay [18], 8.34 upbm affinity estimate (log intensity, higher = more binding, comparable within an allelic series). The binding signal in [19] was 8.35 upbm affinity estimate (log intensity, higher = more binding, comparable within an allelic series); in assay [20] it was 8.73 upbm affinity estimate (log intensity, higher = more binding, comparable within an allelic series).

For TCAATTAA, the binding signal in assay [1] was 13.4 upbm affinity estimate (log intensity, higher = more binding, comparable within an allelic series); in assay [2], 13.3 upbm affinity estimate (log intensity, higher = more binding, comparable within an allelic series); in assay [3], 12.4 upbm affinity estimate (log intensity, higher = more binding, comparable within an allelic series); in assay [4], 13.2 upbm affinity estimate (log intensity, higher = more binding, comparable within an allelic series); in assay [5], 12.4 upbm affinity estimate (log intensity, higher = more binding, comparable within an allelic series); in assay [6], 14 upbm affinity estimate (log intensity, higher = more binding, comparable within an allelic series). Also, the binding signal in assay [7] is 12 upbm affinity estimate (log intensity, higher = more binding, comparable within an allelic series); in assay [8], 8.44 upbm affinity estimate (log intensity, higher = more binding, comparable within an allelic series); in assay [9] it was 9.85 upbm affinity estimate (log intensity, higher = more binding, comparable within an allelic series); in [10], 11.7 upbm affinity estimate (log intensity, higher = more binding, comparable within an allelic series); in assay [11] it was 12.7 upbm affinity estimate (log intensity, higher = more binding, comparable within an allelic series); in assay [12], 11.6 upbm affinity estimate (log intensity, higher = more binding, comparable within an allelic series). In addition, the binding signal in [13] is 9.91 upbm affinity estimate (log intensity, higher = more binding, comparable within an allelic series); in [14], 12 upbm affinity estimate (log intensity, higher = more binding, comparable within an allelic series); in [15], 11 upbm affinity estimate (log intensity, higher = more binding, comparable within an allelic series); in [16], 11.9 upbm affinity estimate (log intensity, higher = more binding, comparable within an allelic series); in assay [17], 10.5 upbm affinity estimate (log intensity, higher = more binding, comparable within an allelic series); in [18], 7.83 upbm affinity estimate (log intensity, higher = more binding, comparable within an allelic series). The binding signal in assay [19] was 7.87 upbm affinity estimate (log intensity, higher = more binding, comparable within an allelic series); in assay [20], 8.6 upbm affinity estimate (log intensity, higher = more binding, comparable within an allelic series).
